The values below come from paper PMC11006913.

Where a chain is given by its changes, count along the chain named.

Test in all cases: PBM; 200 nM protein, PBS
Holding throughout (conditions): dsDNA, one strand shown

The target of assay [1] is HOXB9 (Homo sapiens, UniProt P17482 171-250, T197M).
For assay [2], the target named is HOXC9 (Homo sapiens, UniProt P31274 178-260, K195R).
In assay [3] the target is T1, VENTX (Homo sapiens, UniProt O95231 78-163).
T1 sequence: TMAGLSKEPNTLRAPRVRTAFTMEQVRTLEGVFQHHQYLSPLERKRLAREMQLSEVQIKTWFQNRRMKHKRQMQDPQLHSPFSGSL

For assay [4], the target named is T2, PAX4 (Homo sapiens, UniProt O43316 9-242, R200K).
T2 sequence: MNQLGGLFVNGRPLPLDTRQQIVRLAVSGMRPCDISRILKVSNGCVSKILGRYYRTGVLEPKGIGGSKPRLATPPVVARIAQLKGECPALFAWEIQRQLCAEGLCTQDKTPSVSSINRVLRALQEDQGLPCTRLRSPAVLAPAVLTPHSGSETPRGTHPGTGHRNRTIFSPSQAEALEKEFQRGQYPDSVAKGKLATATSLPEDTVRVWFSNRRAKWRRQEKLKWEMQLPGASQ

Assay [5] concerns the target T3, VENTX (Homo sapiens, UniProt O95231 78-163, Y115F).
T3 sequence: T1 sequence with Y38F

The target in assay [6] is T4, PAX4 (Homo sapiens, UniProt O43316 9-242).
T4 sequence: T2 sequence with K192R

The target of assay [7] is HOXB9 (Homo sapiens, UniProt P17482 171-250).
HOXB9 (Homo sapiens, UniProt P17482 171-250), sequence (P17482 171-250): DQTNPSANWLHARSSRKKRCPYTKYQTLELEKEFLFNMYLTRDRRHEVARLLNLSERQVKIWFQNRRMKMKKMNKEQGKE
Assay [8] addresses T5, PAX4 (Homo sapiens, UniProt O43316 9-242, R200Q).
T5 sequence: T2 sequence with K192Q

The target of assay [9] is HOXC9 (Homo sapiens, UniProt P31274 178-260, R193K).
HOXC9 (Homo sapiens, UniProt P31274 178-260, R193K), sequence (P31274 178-260 R193K): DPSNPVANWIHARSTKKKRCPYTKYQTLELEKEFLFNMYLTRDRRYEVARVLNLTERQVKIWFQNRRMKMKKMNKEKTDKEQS
For assay [10], the target named is T6, PAX4 (Homo sapiens, UniProt O43316 9-242, F177V).
T6 sequence: T2 sequence with F169V, K192R

For the next assay, the target named is HOXC10 (Homo sapiens, UniProt Q9NYD6 254-340, K271E).
HOXC10, sequence (Q9NYD6 254-340 K271E): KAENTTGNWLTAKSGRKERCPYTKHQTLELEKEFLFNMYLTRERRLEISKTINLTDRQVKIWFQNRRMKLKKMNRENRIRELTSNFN
Assay [11] addresses T7, PAX4 (Homo sapiens, UniProt O43316 9-242, F177Y).
T7 sequence: T2 sequence with F169Y, K192R

For another assay, the target named is VAX1 (Homo sapiens, UniProt Q5SQQ9 86-172).
VAX1, sequence (Q5SQQ9 86-172): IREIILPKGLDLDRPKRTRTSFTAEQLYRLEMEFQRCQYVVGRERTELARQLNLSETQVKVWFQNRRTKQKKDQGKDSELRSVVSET
The target in assay [12] is HOXB9 (Homo sapiens, UniProt P17482 171-250, R186Q).
HOXB9 (Homo sapiens, UniProt P17482 171-250, R186Q), sequence (P17482 171-250 R186Q): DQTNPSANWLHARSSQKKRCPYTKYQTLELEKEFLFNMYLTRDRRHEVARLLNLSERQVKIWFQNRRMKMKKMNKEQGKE
Assay [13] has as its target HOXC9 (Homo sapiens, UniProt P31274 178-260, R222W).
Assay [14] deals with T8, PAX4 (Homo sapiens, UniProt O43316 9-242, R227W).
T8 sequence: T2 sequence with K192R, R219W

For assay [15], the target named is HOXA2 (Homo sapiens, UniProt O43364 129-215, Y150S).
HOXA2 (Homo sapiens, UniProt O43364 129-215, Y150S), sequence (O43364 129-215 Y150S): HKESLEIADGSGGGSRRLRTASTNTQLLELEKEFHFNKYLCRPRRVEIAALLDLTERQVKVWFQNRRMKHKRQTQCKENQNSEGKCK
Assay [16] has as its target HOXA2 (Homo sapiens, UniProt O43364 129-215).
Assay [17] deals with NKX2-5 (Homo sapiens, UniProt P52952 125-210, R139K).
NKX2-5 (Homo sapiens, UniProt P52952 125-210, R139K), sequence (P52952 125-210 R139K): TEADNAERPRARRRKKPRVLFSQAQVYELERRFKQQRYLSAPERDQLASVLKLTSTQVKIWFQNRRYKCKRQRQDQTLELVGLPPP
Assay [18] deals with NKX2-5 (Homo sapiens, UniProt P52952 125-210).
NKX2-5 (Homo sapiens, UniProt P52952 125-210), sequence (P52952 125-210): as the sequence (P52952 125-210 R139K) above, with K15R counted along it

HOXA2 (Homo sapiens, UniProt O43364 129-215), sequence (O43364 129-215): as the sequence (O43364 129-215 Y150S) above, with S22Y counted along it
HOXC9 (Homo sapiens, UniProt P31274 178-260, K195R), sequence (P31274 178-260 K195R): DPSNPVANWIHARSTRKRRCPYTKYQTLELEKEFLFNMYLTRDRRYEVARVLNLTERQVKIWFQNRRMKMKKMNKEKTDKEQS
HOXB9 (Homo sapiens, UniProt P17482 171-250, T197M), sequence (P17482 171-250 T197M): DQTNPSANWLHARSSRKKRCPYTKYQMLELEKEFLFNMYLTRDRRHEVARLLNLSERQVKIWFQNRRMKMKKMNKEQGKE
HOXC9 (Homo sapiens, UniProt P31274 178-260, R222W), sequence (P31274 178-260 R222W): as the sequence (P31274 178-260 R193K) above, with K16R, R45W counted along it

For GATAATTA, the binding signal with HOXB9 [1] is 10.5 upbm affinity estimate (log intensity, higher = more binding, comparable within an allelic series); with HOXC9 [2], 12.9 upbm affinity estimate (log intensity, higher = more binding, comparable within an allelic series); in the assay with VENTX [3] it was 12.8 upbm affinity estimate (log intensity, higher = more binding, comparable within an allelic series); with PAX4 [4], 12 upbm affinity estimate (log intensity, higher = more binding, comparable within an allelic series); in the assay with VENTX [5], 12.3 upbm affinity estimate (log intensity, higher = more binding, comparable within an allelic series); with PAX4 [6], 12.6 upbm affinity estimate (log intensity, higher = more binding, comparable within an allelic series). Also, the binding signal in the assay with HOXB9 [7] was 11.9 upbm affinity estimate (log intensity, higher = more binding, comparable within an allelic series); with PAX4 [8], 12.4 upbm affinity estimate (log intensity, higher = more binding, comparable within an allelic series); with HOXC9 [9], 12.8 upbm affinity estimate (log intensity, higher = more binding, comparable within an allelic series); in the assay with PAX4 [10], 10.8 upbm affinity estimate (log intensity, higher = more binding, comparable within an allelic series); with HOXC10, 12.2 upbm affinity estimate (log intensity, higher = more binding, comparable within an allelic series); in the assay with PAX4 [11], 11.3 upbm affinity estimate (log intensity, higher = more binding, comparable within an allelic series). For the same sequence, the binding signal with VAX1 was 13.7 upbm affinity estimate (log intensity, higher = more binding, comparable within an allelic series); with HOXB9 [12] it was 11.8 upbm affinity estimate (log intensity, higher = more binding, comparable within an allelic series); in the assay with HOXC9 [13] it was 11.1 upbm affinity estimate (log intensity, higher = more binding, comparable within an allelic series); with PAX4 [14], 11.2 upbm affinity estimate (log intensity, higher = more binding, comparable within an allelic series); in the assay with HOXA2 [15], 10.9 upbm affinity estimate (log intensity, higher = more binding, comparable within an allelic series); in the assay with HOXA2 [16], 13.2 upbm affinity estimate (log intensity, higher = more binding, comparable within an allelic series).

Turning to CGGACCCC, the binding signal with NKX2-5 [17] was 9.12 upbm affinity estimate (log intensity, higher = more binding, comparable within an allelic series); with NKX2-5 [18], 9.03 upbm affinity estimate (log intensity, higher = more binding, comparable within an allelic series).

In the case of AATAATTA, the binding signal with HOXB9 [1] was 10.3 upbm affinity estimate (log intensity, higher = more binding, comparable within an allelic series); with HOXC9 [2], 12.7 upbm affinity estimate (log intensity, higher = more binding, comparable within an allelic series); with VENTX [3], 12.4 upbm affinity estimate (log intensity, higher = more binding, comparable within an allelic series); in the assay with PAX4 [4], 11.8 upbm affinity estimate (log intensity, higher = more binding, comparable within an allelic series); with VENTX [5] it was 11.8 upbm affinity estimate (log intensity, higher = more binding, comparable within an allelic series); in the assay with PAX4 [6], 12.3 upbm affinity estimate (log intensity, higher = more binding, comparable within an allelic series). Further, the binding signal in the assay with HOXB9 [7] was 11.9 upbm affinity estimate (log intensity, higher = more binding, comparable within an allelic series); with PAX4 [8], 12.2 upbm affinity estimate (log intensity, higher = more binding, comparable within an allelic series); in the assay with HOXC9 [9], 12.6 upbm affinity estimate (log intensity, higher = more binding, comparable within an allelic series); with PAX4 [10], 10.8 upbm affinity estimate (log intensity, higher = more binding, comparable within an allelic series); with HOXC10, 11.9 upbm affinity estimate (log intensity, higher = more binding, comparable within an allelic series); in the assay with PAX4 [11], 11.1 upbm affinity estimate (log intensity, higher = more binding, comparable within an allelic series). Moreover, the binding signal with VAX1 is 13.3 upbm affinity estimate (log intensity, higher = more binding, comparable within an allelic series); in the assay with HOXB9 [12], 11.6 upbm affinity estimate (log intensity, higher = more binding, comparable within an allelic series); with HOXC9 [13], 11.1 upbm affinity estimate (log intensity, higher = more binding, comparable within an allelic series); with PAX4 [14] it was 11.2 upbm affinity estimate (log intensity, higher = more binding, comparable within an allelic series); in the assay with HOXA2 [15] it was 10.9 upbm affinity estimate (log intensity, higher = more binding, comparable within an allelic series); with HOXA2 [16], 12.9 upbm affinity estimate (log intensity, higher = more binding, comparable within an allelic series).

Consider ATAATTAT, for which the binding signal with HOXB9 [1] is 10.4 upbm affinity estimate (log intensity, higher = more binding, comparable within an allelic series); in the assay with HOXC9 [2] it was 12.9 upbm affinity estimate (log intensity, higher = more binding, comparable within an allelic series); with VENTX [3], 12.3 upbm affinity estimate (log intensity, higher = more binding, comparable within an allelic series); with PAX4 [4], 11.9 upbm affinity estimate (log intensity, higher = more binding, comparable within an allelic series); in the assay with VENTX [5], 11.8 upbm affinity estimate (log intensity, higher = more binding, comparable within an allelic series); with PAX4 [6], 12.4 upbm affinity estimate (log intensity, higher = more binding, comparable within an allelic series). Besides, the binding signal was 12 upbm affinity estimate (log intensity, higher = more binding, comparable within an allelic series) with HOXB9 [7]; 12.3 upbm affinity estimate (log intensity, higher = more binding, comparable within an allelic series) in the assay with PAX4 [8]; 12.8 upbm affinity estimate (log intensity, higher = more binding, comparable within an allelic series) with HOXC9 [9]; 10.9 upbm affinity estimate (log intensity, higher = more binding, comparable within an allelic series) with PAX4 [10]; 12.1 upbm affinity estimate (log intensity, higher = more binding, comparable within an allelic series) in the assay with HOXC10; 11.3 upbm affinity estimate (log intensity, higher = more binding, comparable within an allelic series) with PAX4 [11]. Moreover, the binding signal with VAX1 is 13.2 upbm affinity estimate (log intensity, higher = more binding, comparable within an allelic series); with HOXB9 [12], 11.7 upbm affinity estimate (log intensity, higher = more binding, comparable within an allelic series); with HOXC9 [13], 11.2 upbm affinity estimate (log intensity, higher = more binding, comparable within an allelic series); with PAX4 [14], 11.3 upbm affinity estimate (log intensity, higher = more binding, comparable within an allelic series); in the assay with HOXA2 [15], 10.9 upbm affinity estimate (log intensity, higher = more binding, comparable within an allelic series); in the assay with HOXA2 [16], 13.1 upbm affinity estimate (log intensity, higher = more binding, comparable within an allelic series).

Regarding CTCTTATC, the binding signal in the assay with NKX2-5 [17] is 11.5 upbm affinity estimate (log intensity, higher = more binding, comparable within an allelic series); with NKX2-5 [18] it was 11.4 upbm affinity estimate (log intensity, higher = more binding, comparable within an allelic series).
